Results: PubChem BioAssay AID624256 (NMMLSC, 2012)
Hit rate of the full screen: of about 360,000 compounds, about 3,700 (1%) were called active. Another 2% or so got no clear call; they are omitted. The sample holds actives, similar compounds and a random draw of the others, so the mix is not that of the screen.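 The calls were made as follows: active = normalized GFP-positive differentiation at or above the plate's own cutoff, the solvent-only control mean plus 3 SD; inconclusive = no clear call, values can overlap the other calls; inactive = the rest.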

experiment: HoxA9-arrested leukemia cell differentiation promoters – flow cytometry, MLPCN library, primary screen (AID 624256); conditions: ER-HoxA9 myeloid progenitors, lysozyme-GFP differentiation, at 10 µM; GFP+ MAC1+ double positive: measured here: differentiation confirmed by MAC1 staining, stronger effect = higher value; normalized GFP-positive differentiation: stronger effect = higher value;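 as to GFP+ MAC1+ double positive: cells exposed to compound for four days before flow analysis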;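 as to normalized GFP-positive differentiation: cells exposed to compound for four days before flow analysis; 0% = DMSO wells and 100% = fulvestrant positive control at 5 µM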

Row | Structure (SMILES) | GFP+ MAC1+ double positive [%] | outcome | normalized GFP-positive differentiation
1 | CC1=C(C(=O)N2CCOCC2)CC(CC(=O)NCc2cccs2)C(=O)N1CCCN1CCCC1=O (stereo not given) | 1.4 | inactive | 
2 | COc1ccc(NC(=O)N(C)C[C@H]2Oc3ccc(NC(=O)C4CC4)cc3C(=O)N([C@H](C)CO)C[C@@H]2C)cc1 | 1.6 |  | 10.4% (active)
3 | CCCCn1nnnc1C(c1cccc(OC)c1OC)N1CCN(C/C=C/c2ccccc2)CC1 (stereo not given) | 1 | inactive | 
4 | OC(c1ccc(Cl)c(F)c1)c1ncc(-c2ccccc2Cl)[nH]1 (stereo not given) | 1.3 | inactive | 
5 | Cc1cc(NC(=O)CSc2nc(C(C)C)nc3sc4c(c23)CCC(C)C4)no1 (stereo not given) | 6.9 |  | 29.7% (active)
6 | Cc1ccc2nc(NC(=O)CSc3nc(=O)n(CCCN(C)C)c4c3CCC4)sc2c1 | 1.3 | inactive | 
7 | O=C(Cc1cccs1)NCc1cccc(C(F)(F)F)c1 | 3.5 |  | 341% (active)
8 | CN1CCN(CCC(=O)N/N=C/C=C2\N(C)c3ccccc3C2(C)C)CC1 | 2.2 |  | 224% (active)
9 | c1nc(COc2nsnc2N2CCOCC2)cs1 | 7.1 |  | 13.2% (active)
10 | CC(C)N(C(=O)[C@H]1C[C@H](CC(=O)NCCC2=CCCCC2)C(=O)N2CCc3c([nH]c4cc(CCC(=O)N(C)C)ccc34)[C@]12C)C(C)C | 0.4 | inactive | 
11 | Cc1cc(NC(=O)CCN2CCN(Cc3ccccc3)CC2)ccc1Br | 0.5 | inactive | 
12 | CCc1noc(C)c1C(=O)Nc1nc(-c2ccccc2)cs1 | 2.2 |  | 32.2% (active)
13 | O=C(Nc1ccc(F)cc1)Nc1nnc([C@H]2C[C@H](O)[C@@H](CO)O2)s1 | 0.6 | inactive | 
14 | COC(=O)CCCCC1=CCC2C(=O)C=C(O)C2C1 (stereo not given) | 1.6 | inactive | 
15 | CN(C)CCCOc1ccc(-c2ccc3nccn3c2)cn1 | 0.4 | inactive | 
16 | O=C1CCNCCN1[C@H](CO)Cc1ccccc1 | 1.1 | inactive | 
17 | CC1CCN(C(=O)c2ccc(S(=O)(=O)Cc3cc(F)ccc3F)c([N+](=O)[O-])c2)CC1 | 1 |  | 43.9% (active)
18 | COc1cc(/C=C2/C(=O)NN(c3cccc(Cl)c3)C2=O)cc(Br)c1O | 11.4 |  | 287% (active)
19 | COc1cc(OC)cc(C2=Cc3ccccc3C(CC(=O)c3ccco3)N2c2ccc(-c3cnc(OC)nc3)cc2)c1 (stereo not given) | 1 | inactive | 
20 | CCCCCCCNC(=O)C1(CC2CC(c3cccc(Br)c3)=NO2)CCN(C(=O)c2cc(OCC)c(OCC)c(OCC)c2)CC1 (stereo not given) | 7.1 |  | 26.1% (active)
21 | CC(=O)OCC(C)n1c(=O)c2ccccc2n1C(C)=O (stereo not given) | 1 | inactive | 
22 | O=C(CCC(=O)Nc1ccccc1)N/N=C/c1ccccc1F | 0.1 | inactive | 

Row | Structure (SMILES) | GFP+ MAC1+ double positive [%] | outcome | normalized GFP-positive differentiation
23 | CC(C)C[C@H]1CNC(=S)N1C[C@H]1CCCN1C[C@H](Cc1ccc(O)cc1)N1C[C@H](Cc2ccc(O)cc2)N(CC2CCCCC2)C1=S | 1.3 | inactive | 
24 | CC(C)(C)NC(=O)C(CCc1ccccc1)n1c(=O)c(-c2ccccc2)nc2ccccc21 (stereo not given) | 3.2 | inactive | 
25 | Cc1cc2nc(-c3ccco3)c(Cc3cccc(F)c3)n2c(C)c1Br | 0.9 | inactive | 
26 | CCCCNC(=O)c1nc(C2CCN(S(=O)(=O)c3ccc(F)c(F)c3)CC2)oc1-c1cccc(C(F)(F)F)c1 | 0.6 | inactive | 
27 | O=C(NC1CCCC1)C1c2ccccc2OCC(=O)N1CC(F)(F)F (stereo not given) | 0.5 | inactive | 
28 | N#Cc1ccc(C(C(=O)NCc2ccccc2)n2c(=O)c(-c3ccco3)nc3ccccc32)cc1 (stereo not given) | 2.4 | inactive | 
29 | CC(=O)N1Cc2cc(C(=O)NCc3cccc(F)c3)nc(-c3cccc(C4=CCCCC4)c3)c2[C@H]1CCO | 1.2 | inactive | 
30 | Cc1ccc2cc(CN(c3ccc(C)c(C)c3)S(C)(=O)=O)c(=O)[nH]c2c1 | 0.3 | inactive | 
31 | CCOC(=O)N1CCN(C(=O)c2ccc3c(=O)n(CCc4ccc(OC)c(OC)c4)c(=O)[nH]c3c2)CC1 | 6.8 |  | 56% (active)
32 | CCN(CC)c1ccc([N+](=O)[O-])cc1C(=O)O | 0.9 | inactive | 
33 | CCOC(=O)CC(=O)CSc1nc(-c2ccccc2)cc(-c2ccc(Cl)cc2)c1C#N | 26.9 |  | 14.9% (active)
34 | COc1cccc(-c2ccc3c(c2)N(Cc2ccccc2OC)C(=O)C(C)S3)c1 (stereo not given) | 0.8 | inactive | 
35 | Nc1nc2c(Br)ccc(Br)c2cc1C(=O)NCCc1ccccc1 | 0.7 | inactive | 
36 | CCOC(=O)[C@]12CCCC=C1N(Cc1ccc(Cl)cc1Cl)C(=O)[C@H](CC(=O)N1CCCCC1)C2 | 0.5 | inactive | 
37 | COCCNC(=O)C1C(=O)Nc2ccccc2C(=O)N1c1ccc2c(c1)OCCO2 (stereo not given) | 3.1 | inactive | 
38 | CCOc1ccc(C2C(C#N)=C(N)N(N(C)C)C3=C2C(=O)CCC3)cc1 (stereo not given) | 0.6 | inactive | 
39 | CCOc1ccc(Cl)cc1-c1cc(C(=O)NCc2cccs2)[nH]n1 | 1.7 | inactive | 
40 | COC(=O)c1ccc(NCc2cc(O)ccc2O)cc1 | 1.6 | inactive | 
41 | O=C(N[C@@H](Cc1ccccc1)C(=O)OCc1ccccc1)c1nc[nH]c1C(=O)N[C@@H](Cc1ccccc1)C(=O)OCc1ccccc1 | 0.2 | inactive | 
42 | Cc1ccc(C(NC(=O)C2CCN(CCOc3ccc(Cl)cc3Cl)CC2)c2ccccn2)cc1 (stereo not given) | 1.4 | inactive | 
43 | CCOc1cc(-c2nc3cc(C)ccn3c2NCC2CCCO2)ccc1O (stereo not given) | 0.6 | inactive | 
44 | Cc1ccc(C(=O)Cc2nnc(C)s2)cc1 | 0.7 |  | 113% (active)

Row | Structure (SMILES) | GFP+ MAC1+ double positive [%] | outcome | normalized GFP-positive differentiation
45 | O=C(CN1CCN(C(=O)c2ccco2)CC1)Nc1ccc(Cl)c(C(F)(F)F)c1 | 0.9 | inactive | 
46 | O=C(N/N=C/c1ccccc1O)C1CCCC1 | 0.3 | inactive | 
47 | C[C@H](NC(=O)CC[C@H]1O[C@@H](n2ccc(=O)[nH]c2=O)[C@H](O)[C@@H]1O)c1cccc2ccccc12 | 1.1 | inactive | 
48 | COC(=O)[C@@]12C[C@@H](CC(=O)N3CCCCC3)C(=O)N(Cc3ccc4c(c3)OCO4)C1=CCC(C)(C)C2 | 1.1 | inactive | 
49 | COc1ccc(CCCNC(=O)C2Cc3c(-c4cccc(C(N)=O)c4)ccnc3O2)cc1 (stereo not given) | 0.5 | inactive | 
50 | CCOc1ccc(-n2c(SCC(=O)Nc3cc(C(=O)O)ccc3Cl)nc3ccccc3c2=O)cc1 | 1.1 | inactive | 
51 | CN(C)N1C(N)=C(C#N)C(c2ccc(Br)cc2)C2=C1CCCC2=O (stereo not given) | 0.4 | inactive | 
52 | Fc1ccc(-c2ccc(NCCN3CCOCC3)nn2)cc1 | 0.2 | inactive | 
53 | CC(OC(=O)CCc1nc(=O)c2ccccc2n1C)C(=O)NCc1ccc2c(c1)OCO2 (stereo not given) | 0.9 | inactive | 
54 | O=C(NCc1ccc(F)cc1)c1cc(C2CCCCN2C(=O)C2CCCCC2)on1 (stereo not given) | 1.3 | inactive | 
55 | O=C(c1ccco1)N1CCN(C(=O)C2CC(c3ccc(Cl)c(Cl)c3)=NO2)CC1 (stereo not given) | 0.9 | inactive | 
56 | COc1ccc(-c2ccc(C(=O)NCCN3CCOCC3)c3occc23)c(C)c1 | 1 | inactive | 
57 | Nc1cc(=O)n(Cc2ccccc2)c(=O)n1Cc1ccccc1 | 1.4 | inactive | 
58 | CC1(C)OC(=O)C2=C(C[C@@H](C3CCCC3)O[C@@H]2c2ccc(Cl)cc2)O1 | 1.8 | inactive | 
59 | CCOc1ccc(CCN2C(=S)N([C@@H](CC(C)C)CN3CCC[C@@H]3CN3C(=S)NC[C@@H]3Cc3ccc(O)cc3)C[C@@H]2CC(C)C)cc1 | 0.7 | inactive | 
60 | COc1ccccc1CNC(=O)C1CCN(c2nc3ccccc3o2)CC1 | 4.6 |  | 9.06% (active)
61 | CCCCNC(=O)OC1CC2CC1[C@H]1CCCCN1C2=O (stereo not given in full) | 0.8 | inactive | 
62 | CC(C)OC(=O)C(C#N)c1nc2ccccc2nc1N1CCN(Cc2ccccc2)CC1 (stereo not given) | 0.7 |  | 12.1% (active)
63 | Cc1ccc(C)c(S(=O)(=O)N2CCN(C(=O)Nc3ccccc3)CC2)c1 | 0.3 | inactive | 
64 | CCOC(=O)[C@]12CCCC=C1N(CCC1=CCCCC1)C(=O)[C@H](CC(=O)NCCCCc1ccccc1)C2 | 2.2 | inactive | 
65 | CN(C)c1ccc(C=C2C(=O)OC3(CCCC3)OC2=O)cc1 | 0.1 | inactive | 
66 | Cc1ccc(S(=O)(=O)N2CC[C@H]3[C@@H](C2)C(=O)C[C@@H](c2ccccc2)N3S(=O)(=O)c2ccc(C)cc2)cc1 | 2.5 | inactive | 

Row | Structure (SMILES) | GFP+ MAC1+ double positive [%] | outcome | normalized GFP-positive differentiation
67 | CC1CCCN(C(=O)c2cc(-c3ccco3)nc3ccccc23)C1 (stereo not given) | 0.2 | inactive | 
68 | O=C(Nc1ccccc1C(=O)N1CCCCCC1)c1ccccc1Cl | 0.1 | inactive | 
69 | CNc1nc2c(C)cccn2c(=O)c1C=Nc1ccc(OC)cc1 | 0.6 | inactive | 
70 | Cc1cc2nc3c(=O)n(Cc4ccccc4)c(=O)[nH]c3nc2cc1N | 5 |  | 282% (active)
71 | Nc1nc(Nc2ccccc2F)nc(NC2CCCCC2)c1[N+](=O)[O-] | 5.3 |  | 25.3% (active)
72 | CCOC(=O)[C@]12CCCC=C1N(CCC1=CCCCC1)C(=O)[C@H](CC(=O)N1CCN(C(=O)c3ccco3)CC1)C2 | 2.3 | inactive | 
73 | N#CCCN(C(=O)COC(=O)c1ccc(S(=O)(=O)N2CCCCCC2)cc1)c1ccccc1 | 0.7 | inactive | 
74 | C#Cc1ccc(NC(=O)C2(C)CCN2C(=O)Cc2ccc(-c3ccccc3)cc2)cc1 (stereo not given) | 0.8 | inactive | 
75 | Cc1ccc(NC(=O)[C@H](Cc2ccccc2)NC(=O)CC[C@H]2O[C@@H](n3ccc(=O)[nH]c3=O)[C@H](O)[C@@H]2O)cc1C | 0.8 | inactive | 
76 | Cc1ccc2c(c1)c1ncn(Cc3ccc(F)cc3)c(=O)c1n2C | 2.8 |  | 18% (active)
77 | CSc1ncccc1C(=O)NCc1ccccc1Cl | 0.9 | inactive | 
78 | Cc1ccc(Cl)c(OCC(=O)N2CCc3ccccc3C2)c1 | 0.3 | inactive | 
79 | CN[C@H]1C[C@H]2c3cc(Oc4ccccc4C)ccc3CCN2C(=O)[C@H]1[C@H](C)O | 0.2 | inactive | 
80 | CCOC(=O)C1=C(CN2CCc3ccccc32)NC(=O)NC1c1cccc([N+](=O)[O-])c1 (stereo not given) | 1.5 |  | 18.4% (active)
81 | Fc1cccc(Cc2c(-c3cccc(Cl)c3)nc3ccc(Br)cn23)c1 | 0.4 | inactive | 
82 | COc1ccc2c(c1)c1ncn(Cc3ccccn3)c(=O)c1n2C | 0.7 | inactive | 
83 | Cc1ccc(C(=O)NNC(=O)c2ccncc2)cc1S(=O)(=O)N1CCCCC1 | 0.5 | inactive | 
84 | Cc1sc2ccccc2c1CNC[C@H]1O[C@@H](n2ccc(=O)[nH]c2=O)[C@H](O)[C@@H]1O | 1.3 | inactive | 
85 | O=C(COC(=O)Cn1cnc2ccccc2c1=O)NCc1ccccc1Cl | 0.9 | inactive | 
